The source of these data is the OligoGym collection.
Note: reference of the scale not given here.

One test deals with GOLGA1. Description: pooled miR-30 sensor sort-seq; sequence = guide strand. To be noted: shRNA.
As for TTCTAATGCAATTTCAAGCTTC, the sensor-assay potency score (higher = more potent) is 0.23. Same read-out and setting: as for TTATCTTCTGCAAGTTTCGGAC, the figure is -0.221. Still for that read-out and setting: as for TATAGTAGTGAAGAACTTCAGC, the figure is -0.313.

For the next test, the target named is GORASP1. The description is as above. The following applies: shRNA.
TTCCACATCCAGCACATGCCAC: the sensor-assay potency score (higher = more potent) is -1.05. Same read-out and setting: the value for TCCATGTAGTCACTCTGCCTGG was -1.3. Still for that read-out and setting: as for AATATTAGCATTGATACCCATT, the figure is -1.46; as for TGACTTGGAGTTATACACCATC, -1.14; as for TACACCATCAGCTTCAAGGGCT, 0.394.

The sequence TTATCCTCCAACTTATGGGGGA registered a sensor-assay potency score (higher = more potent) of -0.359. Still for that read-out and setting: the value for TGAAGATGGTTCCACATCCAGC was -1.37; that for TTATACACCATCAGCTTCAAGG was -1; that for TAACTCGCTGCACTGGAGGTGG was -0.397.

TTCAGTAGTGCCTTCAGGGTGT showed a sensor-assay potency score (higher = more potent) of 0.45.

For another test, the target named is GP1BA. The description is as above. To be noted: shRNA.
TATACAGCGAGTTCTCTTGGAG: the sensor-assay potency score (higher = more potent) was -0.385. The same measure, in the same setting: as for AACTTGACCACAGTCCTTGTGG, the figure is 0.0455; as for TAGACGGGAAACTTGTCTGAAT, -0.507. As for TTGACCACAGTCCTTGTGGCAC, the sensor-assay potency score (higher = more potent) was -0.461. Regarding TTTGGCTGTCTAGAGAAGCAGT, the sensor-assay potency score (higher = more potent) was -0.816. TTGGGGTCCATCTAGGTGGGAA returned a sensor-assay potency score (higher = more potent) of -0.196.

With TTCAGCATTGTCCTGCAGCCAG, the sensor-assay potency score (higher = more potent) was -0.558. Still for that read-out and setting: as for ATTTTCAGCATTGTCCTGCAGC, the figure is -0.496; as for TAGTGGATTCTTGTGTTGGATG, -1.15; as for TTTGGTATTGTATACAGCGAGT, -0.992. The same measure, in the same setting: the value for TAGAGGATCTCACAGTTGCATA was -1.69.

In turn, TTTCAGGTAGAGCTCTTGGAGT displayed a sensor-assay potency score (higher = more potent) of -0.846.

A further test deals with GP6. Described as above. To be noted: shRNA.
In turn, TTGCACAGGCTGATCTTGTTTT had a sensor-assay potency score (higher = more potent) of -0.638. Sequence TTCGTTTGTGAATGAGACGGTC registered a sensor-assay potency score (higher = more potent) of 0.0865. On the same count and under the same terms, the value for TTGTTTTCTAATGTGAAGGGAA was -0.126; that for TATTTTTTGAGACAAAGTCAGG was -1.21. Same read-out and setting: as for TTTTACACTAAGGAAAATGAAT, the figure is -1.19.

ATTATTAGGATCACAGCCCCGA: the sensor-assay potency score (higher = more potent) is -0.0711. The same measure, in the same setting: as for TAGCATCGGTAGGTTCCGCTGT, the figure is -0.0169; as for TTTGTTGGTAGAGATGAGGTTT, -0.205.

TTTTGAGACAAAGTCAGGCTTC came in with a sensor-assay potency score (higher = more potent) of 0.424.

TAGCCCTGTACCATCTCTCGGG showed a sensor-assay potency score (higher = more potent) of -0.328.

The target in a further test is GPAA1. The description is as above. To be noted: shRNA.
The sequence AAAACCAGCGCCAAGAACCAGG had a sensor-assay potency score (higher = more potent) of -1.17.

TTTCCGGGAGAAACTCTGCGTG returned a sensor-assay potency score (higher = more potent) of -0.575. TTGAGGCGCAGCACTAGGCGGG yielded a sensor-assay potency score (higher = more potent) of -0.543. Still for that read-out and setting: the value for TTGAGCTTGCGGAACATGCCCT was -0.132; that for TTCTGTTACCAGGAAGACGATA was -1.01.
